In PubChem BioAssay (NCATS):
Several values for one entry are separate records, joined by “and”; a condition that tells them apart may be missing. Equal entries are not always repeated. Records with an inconclusive call do not appear. Entries that show only a call come without a potency. Values without a mark were called inactive. Activity calls are given as the source filed them. Calls come from the whole dose curve; as a rule, active = well fitted curve in the direction sought with a large enough effect; inconclusive = small, poorly fitted or top-dose-only effect, or another doubt; inactive = no such curve, though single readings can be large; an effect the other way counts as inactive or inconclusive.

Experiment: qHTS of pediatric cancer cell lines to identify multiple opportunities for drug repurposing: Primary screen for DAOY cells (AID 1347090); note: nearly all actives have a fitted effect of over 55% in size
Details: DAOY medulloblastoma viability, CellTiter-Glo luminescence, 48 h; series mostly up to 46 µM; activity change, negative = cytotoxic: at the top concentration
Summary of the method: (§1)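 Viability measured as metabolically active cells via CellTiter-Glo luminescence following 48 hours of compound exposure, 11-point dilutions in confirmatory testing. 500-1,000 cells/well plated 5 hours before dosing; controls were DMSO and 2.3 µM bortezomib.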
Potency is the fitted concentration of half-maximal effect.

SMILES | Potency | activity change, negative = cytotoxic [%]
C[C@@H]1CN(c2c(F)c(N)c3c(=O)c(C(=O)O)cn(C4CC4)c3c2F)C[C@H](C)N1 | inactive | –
C[C@@H]1C[C@H]2[C@@H]3CCC4=CC(=O)C=C[C@]4(C)[C@@]3(Cl)[C@@H](O)C[C@]2(C)[C@@]1(OC(=O)c1ccco1)C(=O)CCl | 18.7 µM (active) | –
Nc1nc(N)c2nc(CNc3ccc(C(=O)NC(CCC(=O)O)C(=O)O)cc3)cnc2n1 (stereo not drawn) | – | -36.3
NC(=O)c1ccc2[nH]ccc2c1 | – | -9.25
CN1CCN(c2c(F)cc3c(=O)c(C(=O)O)cn4c3c2OCN4C)CC1 | inactive | –
CCc1c2c(nc3ccc(OC(=O)N4CCC(N5CCCCC5)CC4)cc13)-c1cc3c(c(=O)n1C2)COC(=O)[C@]3(O)CC | 13.3 µM (active) and 1.48 µM (active) | –
NCCCC(O)(P(=O)(O)O)P(=O)(O)O | inactive | –
NC(=O)c1cccc(N)c1 | – | -1.82
Cc1oc(=O)oc1CN1CCN(c2cc3c(cc2F)c(=O)c(C(=O)O)c2n3C(C)S2)CC1 (stereo not drawn) | inactive | –
Nc1nc(=S)c2[nH]cnc2[nH]1 | 2.11 µM (active) and 1.87 µM (active) | –
CCOC(=O)c1ccc(C#Cc2ccc3c(c2)C(C)(C)CCS3)nc1 | inactive | –
COc1nc(N)nc2c1ncn2[C@@H]1O[C@H](CO)[C@@H](O)[C@@H]1O | inactive | –
O=C(O)C1CCCN(CCC=C(c2ccccc2)c2ccccc2)C1 (stereo not drawn) | – | -5.97
OC(Cn1cncn1)(Cn1cncn1)c1ccc(F)cc1F | inactive | –
CNS(=O)(=O)CCc1ccc2[nH]cc(C3CCN(C)CC3)c2c1 | – | -17.7
CCN(CC)CCn1c(=O)c(Cc2ccc(OC)cc2)nc2ccccc21 | – | 6.51
O=S(=O)(c1cccc2cnccc12)N1CCCNCC1 | inactive | –
CCN(CC)CC#CCOC(=O)C(O)(c1ccccc1)C1CCCCC1 (stereo not drawn) | – | 6.85
O=P(O)(O)C(O)(Cc1cccnc1)P(=O)(O)O | inactive | –
COc1ccccc1OCC(O)COC(N)=O (stereo not drawn) | inactive | –
CCN(C)C(=O)Oc1cccc([C@H](C)N(C)C)c1 | inactive | –
CC(=O)[C@H]1CC[C@H]2[C@@H]3CC=C4C[C@@H](O)CC[C@]4(C)[C@H]3CC[C@]12C | inactive | –
CC(C)C[C@H](NC(=O)[C@H](CCc1ccccc1)NC(=O)CN1CCOCC1)C(=O)N[C@@H](Cc1ccccc1)C(=O)N[C@@H](CC(C)C)C(=O)[C@@]1(C)CO1 | 53.1 nM (active) and 93.5 nM (active) | –
COc1cc2nc(N3CCCN(C)CC3)nc(NC3CCN(Cc4ccccc4)CC3)c2cc1OC | 18.7 µM (active) | –
O=C(O)c1cn(C2CC2)c2cc(N3CCNCC3)c(F)cc2c1=O | inactive | –
CNS(=O)(=O)Cc1ccc2[nH]cc(CCN(C)C)c2c1 | inactive | –
Cn1c(=O)c2c(ncn2CC(O)CO)n(C)c1=O (stereo not drawn) | inactive | –

Experiment: qHTS of pediatric cancer cell lines to identify multiple opportunities for drug repurposing: Primary screen for SJ-GBM2 cells (AID 1347091)
Details: SJ-GBM2 viability, CellTiter-Glo luminescence, 48 h; series mostly up to 46 µM; activity change, negative = cytotoxic: at the top concentration
Summary of the method: as §1

SMILES | Potency | activity change, negative = cytotoxic [%]
C[C@@H]1CN(c2c(F)c(N)c3c(=O)c(C(=O)O)cn(C4CC4)c3c2F)C[C@H](C)N1 | inactive | –
CC1=C(C(=O)O)N2C(=O)[C@@H](NC(=O)C(N)c3ccccc3)[C@H]2SC1 (stereo partly drawn) | – | 16.2
CC1CC2C3CCC4=CC(=O)C=C[C@]4(C)[C@@]3(F)[C@@H](O)C[C@]2(C)[C@@]1(O)C(=O)CO (stereo partly drawn) | – | 3.61
C[C@@H]1C[C@H]2[C@@H]3CCC4=CC(=O)C=C[C@]4(C)[C@@]3(Cl)[C@@H](O)C[C@]2(C)[C@@]1(OC(=O)c1ccco1)C(=O)CCl | 9.35 µM (active) | –
Nc1nc(N)c2nc(CNc3ccc(C(=O)NC(CCC(=O)O)C(=O)O)cc3)cnc2n1 (stereo not drawn) | 0.0833 µM (active) | –
NC(=O)c1ccc2[nH]ccc2c1 | – | 5.66
CN1CCN(c2c(F)cc3c(=O)c(C(=O)O)cn4c3c2OCN4C)CC1 | inactive | –
N[C@@H](Cc1ccc(O)c(O)c1)C(=O)O | – | 27.6
CCc1c2c(nc3ccc(OC(=O)N4CCC(N5CCCCC5)CC4)cc13)-c1cc3c(c(=O)n1C2)COC(=O)[C@]3(O)CC | 1.19 µM (active) and 590 nM (active) | –
NCCCC(O)(P(=O)(O)O)P(=O)(O)O | inactive | –
NC(=O)c1cccc(N)c1 | – | 22.5
Cc1oc(=O)oc1CN1CCN(c2cc3c(cc2F)c(=O)c(C(=O)O)c2n3C(C)S2)CC1 (stereo not drawn) | inactive | –
Nc1nc(=S)c2[nH]cnc2[nH]1 | 0.935 µM (active) | –
CCOC(=O)c1ccc(C#Cc2ccc3c(c2)C(C)(C)CCS3)nc1 | inactive | –
COc1nc(N)nc2c1ncn2[C@@H]1O[C@H](CO)[C@@H](O)[C@@H]1O | inactive | –
O=C(O)C1CCCN(CCC=C(c2ccccc2)c2ccccc2)C1 (stereo not drawn) | – | 8.2

SMILES | Potency | activity change, negative = cytotoxic [%]
OC(Cn1cncn1)(Cn1cncn1)c1ccc(F)cc1F | inactive | –
CCN1CCCC1CNC(=O)c1cc(S(N)(=O)=O)ccc1OC (stereo not drawn) | – | 23.1
CCN(CC)CCn1c(=O)c(Cc2ccc(OC)cc2)nc2ccccc21 | – | 16.1
O=S(=O)(c1cccc2cnccc12)N1CCCNCC1 | – | -26.7
CCCCS(=N)(=O)CCC(N)C(=O)O (stereo not drawn) | – | 10.6
O=P(O)(O)C(O)(Cc1cccnc1)P(=O)(O)O | inactive | –
COc1ccccc1OCC(O)COC(N)=O (stereo not drawn) | inactive | –
CCN(C)C(=O)Oc1cccc([C@H](C)N(C)C)c1 | inactive | –
CC(=O)[C@H]1CC[C@H]2[C@@H]3CC=C4C[C@@H](O)CC[C@]4(C)[C@H]3CC[C@]12C | inactive | –
CC(C)C[C@H](NC(=O)[C@H](CCc1ccccc1)NC(=O)CN1CCOCC1)C(=O)N[C@@H](Cc1ccccc1)C(=O)N[C@@H](CC(C)C)C(=O)[C@@]1(C)CO1 | 66.8 nM (active) and 29.6 nM (active) | –
COc1cc2nc(N3CCCN(C)CC3)nc(NC3CCN(Cc4ccccc4)CC3)c2cc1OC | 14.8 µM (active) | –
O=C(O)c1cn(C2CC2)c2cc(N3CCNCC3)c(F)cc2c1=O | inactive | –
CNS(=O)(=O)Cc1ccc2[nH]cc(CCN(C)C)c2c1 | inactive | –
Cn1c(=O)c2c(ncn2CC(O)CO)n(C)c1=O (stereo not drawn) | inactive | –
CC(C)NCC(O)c1ccc(NS(C)(=O)=O)cc1 (stereo not drawn) | – | 55.4
